# Data from PubChem BioAssay.
# Activity calls are given as the source filed them.
# How the values were obtained:
# [1] = test system: XIP peptide (Xip251-270) binding; test: small-molecule binders of XIP peptide, primary screen, biochemical, small-molecule microarray, fluorescence 635/667 nm, 0.1 µg/mL protein (AID 1182); details: fluorescent protein binding, 635 nm, higher = more signal, called active from +8 up or from −8 down
# XIP peptide (Xip251-270) = test: small-molecule binders of XIP peptide, primary screen, biochemical, small-molecule microarray, fluorescence 635/667 nm, 0.5 µg/mL protein (AID 1183); details: small-molecule microarray binding, fluorescence 635 nm; higher = more signal
# [2] = Plasmodium falciparum growth inhibition, primary screen, strain 3D7, DAPI fluorescence, 100 nL (AID 1184);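 further: parasites grown inside human red blood cells in medium with human serum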; details: P. falciparum 3D7 growth, 3 d, higher = more signal
# [3] = target: Homeobox protein Hox-A13 (Mus musculus) (UniProt Q62424); test: inhibitors of HoxA13-DNA binding, primary screen, biochemical, fluorescence polarization, labeled oligonucleotide (AID 1185); details: 15 min, higher = more signal, called active from +8 up or from −8 down
# Sequence of Homeobox protein Hox-A13 (Mus musculus) (Q62424 whole entry, looked up): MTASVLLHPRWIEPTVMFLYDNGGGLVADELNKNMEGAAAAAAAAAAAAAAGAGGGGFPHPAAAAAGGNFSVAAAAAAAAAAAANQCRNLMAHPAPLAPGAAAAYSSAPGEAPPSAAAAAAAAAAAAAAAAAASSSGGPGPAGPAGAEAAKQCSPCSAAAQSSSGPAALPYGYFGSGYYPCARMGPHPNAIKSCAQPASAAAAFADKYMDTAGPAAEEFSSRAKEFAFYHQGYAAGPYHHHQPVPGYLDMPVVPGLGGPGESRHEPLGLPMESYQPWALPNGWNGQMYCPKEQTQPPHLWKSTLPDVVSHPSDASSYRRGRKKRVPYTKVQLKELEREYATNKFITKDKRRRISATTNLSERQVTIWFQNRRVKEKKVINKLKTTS
SMILES,composite z-score [1],composite z-score (XIP peptide (Xip251-270)),z-score [2],z-score [3]
CO[C@@H]1C=CCC(=O)N[C@@H](C)C(=O)OC[C@@H](OC)[C@H](C)CCCC(=O)OC[C@H]1C,-0.203 (inactive),0.111,0.0984,-0.313 (inactive)
O=C1C[C@@H](O)[C@@H](O)[C@@H]2[C@@H]3C(=O)N(Cc4ccc5c(c4)OCO5)C(=O)[C@@H]3CC[C@H]12,0.245 (inactive),0.0056,1.57,-0.523 (inactive)
COC(=O)[C@H](C)NC(=O)CCC1CC(OC(=O)NCc2ccc3c(c2)OCO3)CC2(CCCC(COC(=O)NCCc3ccccc3OC)O2)O1 (some centres undefined),0.516 (inactive),0.588,-0.143,-6.43 (inactive)
C#CCCCON=C1C[C@@H](O)[C@@H](O)[C@@H]2[C@@H]3C(=O)N(C(C)(C)C)C(=O)[C@@H]3CC[C@H]12,-0.217 (inactive),-0.385,-0.381,0.436 (inactive)
CC1O[C@H]2C3=C(C(=O)[C@@H]4O[C@@H]4[C@H]3O)[C@@H]1C1[C@@H](C)OC=C3[C@H](O)C4O[C@@H]4C(=NOCc4ccccc4)[C@]312 (some centres undefined),-0.319 (inactive),0.563,-0.352,-1.93 (inactive)
COC(=O)[C@H](C)NC(=O)CCC1CC(OC(=O)NCc2cccc3ccccc23)CC2(CCCC(COC(=O)NCC(c3ccccc3)c3ccccc3)O2)O1 (some centres undefined),0.519 (inactive),0.583,-1.87,-4.01 (inactive)
